# Measurements published in PubChem BioAssay (NCATS).
# “And” between values parts separate entries of the source, which are not always exact repeats. Equal values may be shown once. Results filed as inconclusive are left out. Where a call stands in place of a potency, no number is given. The source made the active and inactive calls. Unless noted, calls come from the whole dose curve.
# Experiments:
# [1] = biological target: Glucocorticoid receptor (Homo sapiens) (UniProt P04150); test: qHTS assay for small molecule agonists of glucocorticoid receptor signaling (AID 588532; active = well fitted curve in the direction sought with a large enough effect in the signal ratio, with a control signal flat; the % refers to the signal ratio); conditions: HeLa MMTV-bla, beta-lactamase ratio, agonist, 18 h; stronger effect = higher value; percent of dexamethasone control, DMSO zero
# Method in brief: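 MMTV-bla HeLa beta-lactamase reporter cells in 1% charcoal/dextran FBS medium, compounds up to 92 uM for 18 h at 37 C, CCF4 readout; normalized to 0.1 uM dexamethasone (100%), EC50 and efficacy from Hill fits.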
# [2] = biological target: Glucocorticoid receptor (Homo sapiens) (UniProt P04150); test: qHTS assay for small molecule antagonists of glucocorticoid receptor signaling (AID 588533; active = well fitted inhibition curve with a large enough effect in the signal ratio, with a control signal flat, not every such curve was filed as active; the % refers to the signal ratio;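 note: cells stimulated with 2 nM dexamethasone as agonist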); conditions: HeLa MMTV-bla, GRE beta-lactamase ratio, antagonist mode, 18 h; series mostly up to 76.8 µM
# Method in brief: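 Antagonist-mode qHTS: compound titrations added to GRE-bla HeLa cells, then dexamethasone 2 nM final; 18 h, 37 C. CCF4 FRET fluorescence normalized to dexamethasone and DMSO; IC50 from Hill fit.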
# [3] = qHTS assay for small molecule antagonists of peroxisome proliferator-activated receptor delta signaling (AID 588535; active = well fitted inhibition curve with a large enough effect in the signal ratio, with a control signal flat, not every such curve was filed as active; the % refers to the signal ratio;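 for max response: cells co-treated with a PPAR-delta agonist as stimulator during compound exposure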); conditions: HEK293T PPARd-UAS-bla, beta-lactamase FRET ratio, 18 h; 460 nm channel
# Method in brief: (§1)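 Fluorescence from CCF4-loaded GeneBLAzer PPAR-delta-UAS-bla HEK293T cells (2 hrs RT loading) quantified reporter inhibition after an 18 hr, 37 C compound exposure across a titration.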
# [4] = biological target: Peroxisome proliferator-activated receptor delta (Homo sapiens) (UniProt Q03181); test: as above; conditions: HEK293T PPARd-UAS-bla, beta-lactamase FRET ratio, 18 h; series mostly up to 76.7 µM
# Method in brief: as §1
# [5] = biological target: Estrogen receptor (Homo sapiens) (UniProt P03372); test: qHTS assay for small molecule antagonists of estrogen receptor alpha signaling (AID 588513; active = well fitted curve in the direction sought with a large enough effect in the signal ratio, with a control signal flat, not every such curve was filed as active; the % refers to the signal ratio); conditions: ER-alpha-UAS-bla HEK293, beta-lactamase ratio, antagonist mode; series mostly up to 76.9 µM
# Method in brief: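 ER-alpha-UAS-bla GripTite HEK 293 cells in medium with 2% charcoal/dextran-treated FBS were preincubated 4 h at 37 C, dosed with compound (1:2 titration), stimulated with 0.5nM 17-beta-estradiol for 18 h, then read by CCF4 beta-lactamase fluorescence.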
# [6] = biological target: Estrogen receptor (Homo sapiens) (UniProt P03372); test: qHTS assay for small molecule agonists of estrogen receptor alpha signaling (AID 588514); conditions: ER-alpha-UAS-bla HEK293, beta-lactamase ratio, 18 h; series mostly up to 76.8 µM; note: nearly all actives have a fitted effect of over 70% in size; note: potency is the fitted concentration of half-maximal effect
# Method in brief: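 Efficacy is expressed against 20 nM 17-beta-estradiol (100%) and DMSO basal (0%); EC50 from Hill equation. Assay: beta-lactamase reporter in ER-alpha-UAS-bla HEK 293 cells, 18 h compound incubation, CCF4 detection.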
# [7] = biological target: Androgen receptor (Homo sapiens) (UniProt P10275); test: qHTS assay for small molecule agonists of androgen receptor signaling (AID 588515; active = well fitted curve in the direction sought with a large enough effect in the signal ratio, with a control signal flat; the % refers to the signal ratio); conditions: AR-UAS-bla HEK293, beta-lactamase ratio, agonist 16 h; stronger effect = higher value
# Method in brief: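 Stimulation of an AR-responsive β-lactamase reporter in GripTite HEK293 cells was measured after 16 h compound exposure at 37 °C, via CCF4 fluorescence after 2 h RT. EC50 from Hill fits, normalized to R1881 at 30 nM.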
# [8] = biological target: Androgen receptor (Homo sapiens) (UniProt P10275); test: qHTS assay for small molecule antagonists of androgen receptor signaling (AID 588516; active = well fitted curve in the direction sought with a large enough effect in the signal ratio, with a control signal flat, not every such curve was filed as active; the % refers to the signal ratio); conditions: AR-UAS-bla HEK293, beta-lactamase ratio, antagonist mode, 16 h; series mostly up to 76.8 µM
# Method in brief: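 AR-UAS-bla-GripTite HEK 293 cells (2000/well, 5 h at 37 C) received compound titrations, then R1881 at 10 nM final; after 16 h at 37 C, CCF4 dye 2 h RT, beta-lactamase fluorescence read; IC50 from Hill fits.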
# [9] = biological target: Bile acid receptor (Homo sapiens) (UniProt Q96RI1); test: qHTS assay for small molecule antagonists of farnesoid X receptor signaling (AID 588526); conditions: HEK293T FXR-UAS-bla, beta-lactamase ratio, antagonist mode; series mostly up to 76.7 µM
# Method in brief: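 Antagonist mode: titrated compounds tested against chenodeoxycholic acid stimulation (normalized to 50 uM CDCA and DMSO) in GeneBLAzer HEK293T cells for 16 h. Beta-lactamase read by CCF4 fluorescence; IC50 from Hill fits.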
# [10] = biological target: Peroxisome proliferator-activated receptor gamma (Homo sapiens) (UniProt P37231); test: qHTS assay for small molecule agonists of peroxisome proliferator-activated receptor gamma signaling (AID 588536; active = well fitted curve in the direction sought with a large enough effect in the signal ratio, with a control signal flat, not every such curve was filed as active; the % refers to the signal ratio); conditions: HEK293 PPARg-UAS-bla, beta-lactamase ratio, 16 h, percent of rosiglitazone response, DMSO as zero; series mostly up to 76.7 µM
# Method in brief: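 Using GeneBLAzer HEK293 cells, response was quantified by CCF4 fluorescence and normalized between basal DMSO (0%) and rosiglitazone 2 uM (100%); curves yielded half-maximal stimulation concentration and efficacy.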
# Chain of Peroxisome proliferator-activated receptor delta (Homo sapiens) (Q03181 whole entry, looked up): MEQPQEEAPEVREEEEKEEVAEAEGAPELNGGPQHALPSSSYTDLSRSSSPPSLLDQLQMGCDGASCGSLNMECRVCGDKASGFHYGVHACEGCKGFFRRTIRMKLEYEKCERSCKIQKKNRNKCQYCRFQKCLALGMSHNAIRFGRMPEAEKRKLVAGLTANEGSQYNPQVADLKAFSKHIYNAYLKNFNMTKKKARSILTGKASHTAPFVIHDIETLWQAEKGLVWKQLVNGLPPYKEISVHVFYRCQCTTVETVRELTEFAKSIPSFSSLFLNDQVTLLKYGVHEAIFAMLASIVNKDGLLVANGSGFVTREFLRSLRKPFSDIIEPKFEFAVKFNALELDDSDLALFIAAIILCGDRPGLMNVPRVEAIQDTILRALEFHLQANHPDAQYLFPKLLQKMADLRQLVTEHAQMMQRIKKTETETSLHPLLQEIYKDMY
# Chain of Peroxisome proliferator-activated receptor gamma (Homo sapiens) (P37231 whole entry, looked up): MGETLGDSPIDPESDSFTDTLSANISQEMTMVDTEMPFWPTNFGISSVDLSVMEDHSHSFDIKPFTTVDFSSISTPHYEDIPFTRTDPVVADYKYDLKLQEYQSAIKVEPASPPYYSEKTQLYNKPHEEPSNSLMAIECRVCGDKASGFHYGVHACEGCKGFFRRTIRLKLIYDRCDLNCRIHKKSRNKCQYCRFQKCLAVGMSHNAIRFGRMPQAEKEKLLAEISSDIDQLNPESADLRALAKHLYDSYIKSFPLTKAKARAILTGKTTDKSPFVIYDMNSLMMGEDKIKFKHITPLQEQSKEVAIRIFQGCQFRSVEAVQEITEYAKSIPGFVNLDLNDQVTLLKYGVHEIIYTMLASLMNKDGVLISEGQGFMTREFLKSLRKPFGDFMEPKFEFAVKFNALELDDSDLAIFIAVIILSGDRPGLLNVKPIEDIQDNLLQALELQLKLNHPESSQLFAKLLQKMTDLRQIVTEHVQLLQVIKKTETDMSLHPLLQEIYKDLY
# Chain of Glucocorticoid receptor (Homo sapiens) (P04150 whole entry, looked up): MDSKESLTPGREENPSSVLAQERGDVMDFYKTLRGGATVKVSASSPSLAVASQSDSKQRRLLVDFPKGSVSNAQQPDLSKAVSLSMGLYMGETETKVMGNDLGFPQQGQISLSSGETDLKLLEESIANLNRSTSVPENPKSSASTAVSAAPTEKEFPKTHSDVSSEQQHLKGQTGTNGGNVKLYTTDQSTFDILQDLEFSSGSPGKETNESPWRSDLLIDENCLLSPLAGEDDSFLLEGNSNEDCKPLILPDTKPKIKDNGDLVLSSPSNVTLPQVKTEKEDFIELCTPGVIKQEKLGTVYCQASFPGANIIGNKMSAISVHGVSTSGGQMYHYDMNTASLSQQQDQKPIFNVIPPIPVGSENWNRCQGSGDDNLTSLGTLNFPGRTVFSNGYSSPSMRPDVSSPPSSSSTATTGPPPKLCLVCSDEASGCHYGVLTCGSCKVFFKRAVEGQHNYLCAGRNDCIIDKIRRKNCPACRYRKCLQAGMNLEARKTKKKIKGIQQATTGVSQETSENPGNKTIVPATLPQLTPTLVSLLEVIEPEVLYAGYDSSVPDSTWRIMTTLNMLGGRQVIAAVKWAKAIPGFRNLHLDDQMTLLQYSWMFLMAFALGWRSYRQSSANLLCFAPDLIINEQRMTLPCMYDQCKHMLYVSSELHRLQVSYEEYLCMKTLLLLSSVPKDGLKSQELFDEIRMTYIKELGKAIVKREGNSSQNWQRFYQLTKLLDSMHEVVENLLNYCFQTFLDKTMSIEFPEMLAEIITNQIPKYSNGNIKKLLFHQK
# Chain of Estrogen receptor (Homo sapiens) (P03372 whole entry, looked up): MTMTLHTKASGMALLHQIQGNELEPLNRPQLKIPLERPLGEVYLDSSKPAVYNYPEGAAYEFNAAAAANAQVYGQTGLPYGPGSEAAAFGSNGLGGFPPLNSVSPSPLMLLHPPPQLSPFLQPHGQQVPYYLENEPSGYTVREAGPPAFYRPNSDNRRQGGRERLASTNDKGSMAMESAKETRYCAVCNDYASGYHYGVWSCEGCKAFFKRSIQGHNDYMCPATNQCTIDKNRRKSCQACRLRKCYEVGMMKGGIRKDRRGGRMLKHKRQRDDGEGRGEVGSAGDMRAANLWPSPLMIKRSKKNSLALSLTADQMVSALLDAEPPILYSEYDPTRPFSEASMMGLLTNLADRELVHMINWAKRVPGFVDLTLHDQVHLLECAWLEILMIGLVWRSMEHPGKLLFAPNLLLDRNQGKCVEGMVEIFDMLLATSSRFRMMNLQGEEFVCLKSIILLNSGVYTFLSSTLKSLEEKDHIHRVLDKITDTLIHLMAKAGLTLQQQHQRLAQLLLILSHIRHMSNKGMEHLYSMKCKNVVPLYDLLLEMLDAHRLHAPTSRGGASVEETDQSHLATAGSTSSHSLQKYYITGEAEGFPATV
# Chain of Androgen receptor (Homo sapiens) (P10275 whole entry, looked up): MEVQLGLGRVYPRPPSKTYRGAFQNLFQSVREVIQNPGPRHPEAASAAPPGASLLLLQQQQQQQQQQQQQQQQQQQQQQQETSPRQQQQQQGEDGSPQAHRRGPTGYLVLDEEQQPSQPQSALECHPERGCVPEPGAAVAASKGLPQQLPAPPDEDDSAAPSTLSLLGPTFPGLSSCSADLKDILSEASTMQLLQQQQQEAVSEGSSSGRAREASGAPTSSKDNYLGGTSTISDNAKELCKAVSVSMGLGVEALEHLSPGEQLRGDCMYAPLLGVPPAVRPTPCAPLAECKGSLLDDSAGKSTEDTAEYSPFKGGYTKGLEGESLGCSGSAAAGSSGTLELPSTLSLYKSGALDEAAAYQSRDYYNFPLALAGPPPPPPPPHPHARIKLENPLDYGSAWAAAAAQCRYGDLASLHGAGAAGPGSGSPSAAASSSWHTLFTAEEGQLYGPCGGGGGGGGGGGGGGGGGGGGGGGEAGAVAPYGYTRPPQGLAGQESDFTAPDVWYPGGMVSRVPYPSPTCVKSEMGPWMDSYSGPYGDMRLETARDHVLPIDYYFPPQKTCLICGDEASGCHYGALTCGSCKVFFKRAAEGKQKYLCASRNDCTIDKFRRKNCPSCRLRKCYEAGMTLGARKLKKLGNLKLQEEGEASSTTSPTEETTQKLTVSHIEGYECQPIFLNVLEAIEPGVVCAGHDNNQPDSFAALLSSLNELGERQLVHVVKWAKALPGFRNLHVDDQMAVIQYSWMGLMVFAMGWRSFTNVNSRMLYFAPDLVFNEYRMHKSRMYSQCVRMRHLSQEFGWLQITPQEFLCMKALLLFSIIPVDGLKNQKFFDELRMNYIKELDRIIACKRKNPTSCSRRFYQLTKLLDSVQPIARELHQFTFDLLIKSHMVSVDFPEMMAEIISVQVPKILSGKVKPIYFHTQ
# Chain of Bile acid receptor (Homo sapiens) (Q96RI1 whole entry, looked up): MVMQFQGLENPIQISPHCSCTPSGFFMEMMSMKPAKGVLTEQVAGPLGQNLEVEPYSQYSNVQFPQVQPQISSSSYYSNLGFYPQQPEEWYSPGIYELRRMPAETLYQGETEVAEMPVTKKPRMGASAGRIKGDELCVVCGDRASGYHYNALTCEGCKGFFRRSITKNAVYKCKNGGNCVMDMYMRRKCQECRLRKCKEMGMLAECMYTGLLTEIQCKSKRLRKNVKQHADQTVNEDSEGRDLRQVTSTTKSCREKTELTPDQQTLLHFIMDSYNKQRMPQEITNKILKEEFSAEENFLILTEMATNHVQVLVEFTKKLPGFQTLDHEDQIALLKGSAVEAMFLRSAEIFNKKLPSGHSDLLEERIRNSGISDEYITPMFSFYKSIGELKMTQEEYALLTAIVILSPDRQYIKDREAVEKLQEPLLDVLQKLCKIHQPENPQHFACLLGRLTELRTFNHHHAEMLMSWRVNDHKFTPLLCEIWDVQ
smiles,measurement,setting,value
CCCCC(CC)COC(=O)CC(C(=O)OCC(CC)CCCC)S(=O)(=O)O (stereo unspecified),activation,[1],-0.211% (inactive)
same,outcome,[2],inactive
same,max response,[3],46.2%
same,outcome,[4],inactive
CC1=CCC(C(C)(C)O)CC1 (stereo unspecified),outcome,[5],inactive
same,Potency,[6],inactive
same,activation,[7],3.37% (inactive)
same,outcome,[8],inactive
same,Potency,[9],inactive
same,max response,[3],-21.9%
same,outcome,[4],inactive
same,outcome,[10],inactive
C[C@H]1C[C@H]2[C@@H]3CCC4=CC(=O)C=C[C@]4(C)[C@@]3(F)[C@@H](O)C[C@]2(C)[C@@]1(O)C(=O)CO,outcome,[2],inactive
CC(O)CO (stereo unspecified),outcome,[5],inactive
same,Potency,[6],inactive
same,Potency,[9],inactive
same,activation,[1],-4.49% (inactive) and -3.73% (inactive)
same,outcome,[2],inactive
same,max response,[3],21.4% and -10.4%
same,outcome,[4],inactive
same,outcome,[10],inactive
CC1(C)C(C=C(Cl)Cl)C1C(=O)OCc1cccc(Oc2ccccc2)c1 (stereo unspecified),outcome,[5],inactive
same,Potency,[6],inactive
same,activation,[7],4.68% (inactive) [middle of 4 runs]
same,outcome,[8],inactive
same,outcome,[2],inactive
same,outcome,[4],inactive
CCCCCCCC(=O)O,outcome,[5],inactive
same,Potency,[6],inactive
same,outcome,[2],inactive
same,outcome,[10],inactive
O=S(=O)(O)O,outcome,[10],inactive
CC1=C(/C=C/C(C)=C/C=C/C(C)=C/CO)C(C)(C)CCC1,outcome,[5],inactive
same,Potency,[6],3.16 µM (active)
same,outcome,[10],inactive
O=C(O)CN(CCN(CC(=O)O)CC(=O)O)CC(=O)O,outcome,[10],inactive
Cc1ccccc1,activation,[1],-1.45% (inactive) and 2.79% (inactive)
same,outcome,[2],inactive
same,max response,[3],1.03% and 40.9%
same,outcome,[4],inactive
same,outcome,[10],inactive
CCCCCCCC/C=C\CCCCCCCC(=O)O,outcome,[5],inactive
same,Potency,[6],inactive
same,Potency,[9],inactive
same,activation,[1],-2.91% (inactive) and 1.43% (inactive)
same,outcome,[2],inactive
same,max response,[3],18% and 10.3%
same,outcome,[4],inactive
same,outcome,[10],inactive
CCOC(C)=O,outcome,[5],inactive
same,Potency,[6],inactive
same,activation,[1],-2.25% (inactive)
same,outcome,[2],inactive
same,max response,[3],-20.7%
same,outcome,[4],inactive
same,outcome,[10],inactive
